PD-1 reversal: activators reversing PD-1 mediated T-cell inhibition, primary screen, luminescence, primary human CD4 T cells, PD-L1 beads; CellTiter-Glo 96 h; activation, % (concentration not given with the values); 29,000 tested, under 10 active; call rule not given here;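 further: 0% = median vehicle wells and 100% = positive control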
NOMO-1 viab: NOMO-1 AML cell viability reduction, primary screen, STK33 inhibitor project, CellTiter-Glo luminescence; NOMO-1 AML viability, 72 h; hit rate 7.5% among 37,000; inhibition, % (test concentration not listed); AID 2330, 2010; in the data active means inhibition above about 80%; inconclusive means no clear call, values can overlap the other calls
STK33 inh: STK33 kinase inhibitors, primary screen, biochemical, luminescence, ADP-Glo, MBP substrate; AID 2322, 2010; inhibition, % at 12.5 µM; Serine/threonine-protein kinase 33 (Homo sapiens), Q9BYT3; hit rate 0.44% among 27,000; in the data active means inhibition above about 20%; inconclusive means no clear call, values can overlap the other calls
Target sequence (Q9BYT3 whole entry, looked up): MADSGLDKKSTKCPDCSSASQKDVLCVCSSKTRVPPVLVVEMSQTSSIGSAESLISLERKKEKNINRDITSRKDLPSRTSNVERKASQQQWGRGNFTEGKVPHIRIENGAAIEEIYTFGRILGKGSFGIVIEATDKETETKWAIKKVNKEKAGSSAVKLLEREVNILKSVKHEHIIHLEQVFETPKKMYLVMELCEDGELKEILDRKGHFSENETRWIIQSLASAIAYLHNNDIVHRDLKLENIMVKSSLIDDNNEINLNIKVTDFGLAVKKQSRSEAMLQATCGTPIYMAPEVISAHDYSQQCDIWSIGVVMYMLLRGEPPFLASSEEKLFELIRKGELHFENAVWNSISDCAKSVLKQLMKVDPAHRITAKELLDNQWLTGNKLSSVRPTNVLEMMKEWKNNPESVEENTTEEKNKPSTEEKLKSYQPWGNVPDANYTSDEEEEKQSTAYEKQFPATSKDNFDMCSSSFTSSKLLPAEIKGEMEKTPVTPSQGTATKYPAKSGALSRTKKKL
* marks the source's active call; other numbers are inactive results; ? = inconclusive; . = not tested or not shown. Shown is part of a subset that was picked to be rich in hits.

SMILES	PD-1 reversal	NOMO-1 viab	STK33 inh
COc1ccc(-n2nnnc2SCC(=O)Nc2cc(C)c(Cl)cc2OC)cc1	-7	92*	7
C[C@H]1CN([C@@H](C)CO)C(=O)c2cc(NS(=O)(=O)c3ccccc3)ccc2O[C@@H]1CN(C)Cc1ccccc1	.	4	.
CC(C)c1ccc(NC(=O)Cn2cc([N+](=O)[O-])cn2)cc1	-1	26	0
C[C@H](CO)N1C[C@H](C)[C@H](CN(C)Cc2ccc(Cl)c(Cl)c2)Oc2ccc(NC(=O)Cc3cn(C)c4ccccc34)cc2C1=O	-2	108*	.
Cc1ccc(S(=O)(=O)N(C)C[C@H]2Oc3c(NC(=O)NC4CCCCC4)cccc3C(=O)N([C@@H](C)CO)C[C@H]2C)cc1	-4	36	.
C[C@H]1CN([C@@H](C)CO)C(=O)c2cccc(NC(=O)Nc3ccc(F)cc3)c2O[C@H]1CN(C)C(=O)Nc1ccc2c(c1)OCO2	0	9	.
c1ccc(C(c2ccccc2)N2CCN(CCCc3c[nH]c4ccccc34)CC2)cc1	-1	116*	.
Cc1ccc(C)c(OCC(=O)Nc2cccc(-c3nnc(-c4ccco4)o3)c2)c1	0	76	13
COc1ccc([N+](=O)[O-])cc1NC(=O)COc1ccc(C(C)(C)C)cc1Br	0	14	1
NC(=O)OCC(O)COc1ccc(Cl)cc1 (stereo not given)	.	20	-1
C[C@@H]1CN([C@H](C)CO)C(=O)c2cc(NC(=O)Nc3ccc(F)cc3)ccc2O[C@H]1CN(C)Cc1ccc(C(F)(F)F)cc1	-10	117*	1
O=C(CCn1cccc(C(F)(F)F)c1=O)Sc1ccccc1	2	?	.
CCCCCCC/C=C/C(=O)CCc1ccc(O)c(OC)c1	0	116*	-8
C[C@H](CO)N1C[C@H](C)[C@H](CN(C)S(=O)(=O)c2cccs2)Oc2ccc(NC(=O)Nc3ccc(F)cc3)cc2C1=O	-1	21	.
COc1ccc(Cl)cc1NC(=O)C12CCC(C)(c3nc4ccccc4nc31)C2(C)C (stereo not given)	0	-3	-3
Cc1ccccc1CN1C(=O)C(O)(CC(=O)c2ccncc2)c2cc(Cl)ccc21 (stereo not given)	-7	129*	-6
COc1ccc2c(C)nc(Nc3nc(C)cc(=O)[nH]3)nc2c1	-1	117*	2
C[C@@H]1CN([C@@H](C)CO)C(=O)Cc2cc(NC(=O)NC3CCCCC3)ccc2O[C@@H]1CN(C)Cc1ccccc1	0	4	0
CCOC(=O)C1=C(c2ccccc2)NC(=S)NC1CC (stereo not given)	-2	32	.
Nc1ncnc2c1c(I)cn2C1OC(CO)C(O)C1O (stereo not given)	.	114*	53*
Cc1cc(N(CC(=O)Nc2cccc([N+](=O)[O-])c2C)S(C)(=O)=O)ccc1Br	-1	7	-12
Cn1c(SCC(=O)Nc2ccnc3ccccc23)nnc1-c1ccncc1	0	8	-2
CC1=C(CO)C(=O)OC([C@@H](C)C2CC[C@H]3C4C[C@H]5O[C@]56[C@@H](O)C=CC(=O)[C@]6(C)C4CC[C@]23C)C1 (stereo not given in full)	-13	120*	1
C[C@@H]1CN([C@@H](C)CO)C(=O)c2cccc(NC(=O)Nc3ccc(F)cc3)c2O[C@H]1CN(C)Cc1ccccc1	-6	102*	.
C[C@H](CO)N1C[C@H](C)[C@H](CN(C)Cc2ccncc2)Oc2ccc(NC(=O)Nc3ccccc3)cc2C1=O	0	97*	0
SMILES	PD-1 reversal	NOMO-1 viab	STK33 inh
Cc1ccc(N(CC(N)=O)S(=O)(=O)c2ccc(Cl)cc2)cc1	0	-23	2
COc1ccc(CN2C(=O)c3cccc4cccc(c34)C2=O)cc1S(=O)(=O)N1CCOCC1	.	57	2
Cc1c(NC(=O)COc2ccc(Cl)cc2Cl)cccc1-c1nc2cc(Cl)ccc2o1	-1	-10	5
Cn1c(=O)c2c(O)c(C=Nc3ccc(Cl)cc3)c(=O)n(C)c2n(C)c1=O	-1	2	.
Cc1noc(C)c1S(=O)(=O)Nc1ccc2c(c1)CC(=O)N([C@H](C)CO)C[C@H](C)[C@H](CN(C)Cc1ccc(C(=O)Nc3ccccc3N)cc1)O2	-5	142*	.
COc1cc(C(C)CC(C)(O)CC(=O)O)oc(=O)c1C (stereo not given)	1	20	1
CCn1c(SCC(=O)Nc2ccccc2C)nnc1-c1ccco1	3	6	-2
O=C1Nc2ccc(Br)cc2/C1=C/c1cc2c([nH]1)CCCC2	-1	69	72*
CC(C)CCNC(=O)Oc1ccccc1	1	22	.
C=C(C)C(=O)O[C@H]1C[C@@]2(C)O[C@@H]2[C@H]2O[C@H]2C(=C)[C@@H](O)[C@H]2OC(=O)C(=C)[C@@H]21	.	.	-10
O=[N+]([O-])c1ccc2nc(CSc3nc4ccccc4[nH]3)[nH]c2c1	.	27	3
Cc1cccc(N=Cc2c(O)n(-c3ccccc3)c(=O)c3ccccc23)c1	1	91*	.
C[C@@H]1CN([C@H](C)CO)C(=O)Cc2cc(NC(=O)Nc3cccc4ccccc34)ccc2O[C@@H]1CN(C)Cc1ccc(Cl)c(Cl)c1	-1	115*	1
COC(=O)C1=C(C)N(C)C(=O)NC1c1ccc(OC)c(Br)c1 (stereo not given)	3	2	-6
Cc1c(OC(=O)c2ccco2)ccc2c3c(c(=O)oc12)CCC3	1	29	.
COc1ccc(CCNC(=O)c2cc(-c3cccnc3)nc3c(Cl)cccc23)cc1OC	-3	4	0
COc1ccccc1C1CCN(Cc2cccc3ccccc23)CC1	-7	100*	0
C[C@@H]1CN([C@@H](C)CO)C(=O)c2cccc(NC(=O)C3CCOCC3)c2O[C@@H]1CN(C)Cc1ccc(C(=O)Nc2ccccc2N)cc1	-2	126*	.
Cc1cc(C(=O)Nc2cccc3c2O[C@H](CN(C)Cc2ccc(Cl)c(Cl)c2)[C@H](C)CN([C@@H](C)CO)C3=O)n(C)n1	-3	11	.
C[C@@H]1CN([C@H](C)CO)C(=O)Cc2cc(NS(=O)(=O)c3ccc(F)cc3)ccc2O[C@@H]1CN(C)CC1CCCCC1	-3	14	1
CC(C)N1CCN(c2ccc(OC[C@H]3CO[C@](Cn4cncn4)(c4ccc(Cl)cc4Cl)O3)cc2)CC1	.	31	-2
C[C@H]1CN([C@@H](C)CO)C(=O)Cc2cc(NS(=O)(=O)c3ccc(Cl)cc3)ccc2O[C@H]1CN(C)Cc1ccc(Oc2ccccc2)cc1	.	78	-5
